# According to the OligoGym collection:
# Molecular target: GPR137
# Experiment: pooled miR-30 sensor sort-seq; sequence = guide strand
# Conditions: shRNA
# Further: reference of the scale not given here.
row,Sequence,sensor-assay potency score (higher = more potent)
1,TCCAGGTAGATGCTAGTGGAGG,-2.54
2,TTGGCCTCCAGGTAGATGCTAG,-0.691
3,TCAGACACATTGTACCAGCCGT,-0.426
4,TAGAGCAGGACCATGGCGCCAC,-0.353
5,AGTGCTGTCAGGTTGTAGCAGG,-1.93
6,TCACTATGACAGGAGCAGCAAG,-1.58
7,AAGAACTGCAGGCAGACGGGGC,-0.842
8,TGGTCAGACACATTGTACCAGC,-1.27
9,TAATCGAAGGTGTCCAGCCGGC,-0.771

# Molecular target: GPR172A
# Experiment: as above
# Conditions: shRNA
row,Sequence,sensor-assay potency score (higher = more potent)
1,TCACGTAGGAGAACACGCCAAG,-1.31
2,AAAACGCTCAAGGAAGTCGAGC,-1.04
3,TGATAGAAGCTGATAGGCCTTA,-0.123
4,AAGAATGACCGTAAGAAGCGAG,-0.349
5,TTAGGGTCTGGACCAGGGGTGG,-1.64
6,TGACCCAGGAAGAATGACCGTA,-0.348
7,TGGAACACGTGATAGATGCTGG,-0.57
8,TTCTGCTGTGGAACACGTGATA,-0.914
9,TGACATTCGAGGCACAGCATGC,-1.17
10,TTGGTGGCTCTTGCAGTGGTGA,-1.5
11,TTGGTCAGCGCGTTGGTGGCGG,-0.894
12,TTCACGTAGGAGAACACGCCAA,-0.595

# Molecular target: GPR173
# Experiment: as above
# Conditions: shRNA
row,Sequence,sensor-assay potency score (higher = more potent)
1,TAGCGGGTGACGCTGATGCAGA,-1.36
2,ATAAAGGCCACAATCTTGCAGC,-0.595
3,TGCACTGGCTTCATCTTGCGGT,-0.396
4,TCACGCACATAATCAGTCCTAG,-0.629
5,TTGCCGTAGACAGCATGGGTAG,-1.57
6,TTCACCCTTGACCTCGTCCATG,-1.32
7,AATCAGTCCTAGCAGTACCAGC,-1.44
8,TTTCACAAACACTCGCCAGTAG,-0.0654
9,TACTCGAAGAGGAGCAGCTTGC,-1.59
10,AAGGCCACAATCTTGCAGCTGA,0.463
11,TGAAGGTCCATGAAGAGCCGTG,-0.497
12,TAAACTTGTAGGTGCCCACGTC,0.745

# Molecular target: GPR176
# Experiment: as above
# Conditions: shRNA
row,Sequence,sensor-assay potency score (higher = more potent)
1,TTGAACACGGTTGTGCGGCAAG,-0.817
2,TAACACCATGAAGTTTCCGAGC,-1.48
3,TAGAGGACTGAGTAGTACCTGT,-0.351
4,ATAGATGTCAGCCACATTGGTT,-1.26
5,TTGCTGTTTCGGGTCTCTGAGA,-1.55
6,TATGATGACCTTCTTCTTCTGG,0.194
7,TTTTTAATGAACCTGTTGGTGA,-0.59
